MITF primary: inhibitors of human MITF | AID 1259374 | AlphaScreen MITF homodimerization, bead proximity signal | hit rate 0.91% among 650,000 | inhibition, % at 2.6 µM | O75030; in the data active means inhibition above about 50%;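 further: 0% = vehicle wells with protein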
Target sequence (O75030 whole entry, looked up): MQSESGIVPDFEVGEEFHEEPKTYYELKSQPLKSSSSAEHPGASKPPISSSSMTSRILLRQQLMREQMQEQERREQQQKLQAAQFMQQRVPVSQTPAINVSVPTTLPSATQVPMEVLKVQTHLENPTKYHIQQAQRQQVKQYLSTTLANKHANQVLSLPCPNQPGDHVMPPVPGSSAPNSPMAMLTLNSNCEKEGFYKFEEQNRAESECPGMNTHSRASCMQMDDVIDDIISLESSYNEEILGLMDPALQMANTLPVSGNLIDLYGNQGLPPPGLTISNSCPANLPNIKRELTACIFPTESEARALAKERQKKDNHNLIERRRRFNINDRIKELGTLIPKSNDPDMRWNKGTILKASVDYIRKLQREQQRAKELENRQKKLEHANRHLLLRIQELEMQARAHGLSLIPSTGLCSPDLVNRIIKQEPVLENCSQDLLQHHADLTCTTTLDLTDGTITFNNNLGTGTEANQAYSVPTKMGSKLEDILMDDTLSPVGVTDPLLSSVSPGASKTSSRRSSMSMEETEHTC
GPR151 activ: activates the human receptor GPR151; AID 1508602; PathHunter beta-arrestin GPR151 cells, luminescence; activation, % at 11.2 µM; hit rate 1% among 650,000; in the data active means activation above about 4.9%;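 further: 0% = median of compound wells and 100% = cells with positive control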
TEAD-YAP block: TEAD-YAP interaction inhibition | HEK-TIYL cells, TEAD-Gal4/YAP UAS-luciferase luminescence | inhibition, % at 9.12 µM | hit rate 1.4% among 640,000; in the data active means inhibition above about 32%;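 further: 0% = median of test compound wells and 100% = reference inhibitor wells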
FBW7 activator: human FBW7 E3 ligase activation, primary screen. AlphaScreen FBW7–phospho-cyclin E peptide binding, activator screen. normalized activity (activation), % at 26.1 µM. hit rate 0.13% among 650,000; in the data active means normalized activity above about 1.9%;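 further: purified mutant Fbw7 with reduced substrate affinity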
GPR151 conf act: human GPR151 activation, confirmation screen. shares compounds with GPR151 activ. GPR151 PathHunter beta-arrestin cells, luminescence, 90 min; % of EA-reagent control over plate median. activation, % at 11.2 µM. 6,700 tested, under 10 active. AID 1508609;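 active means mean percent activation across replicates above the confirmation screen cutoff of 4.91%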
GPR119 counter: counter-screen for GPR151 activators: effect on human GPR119; GPR119 PathHunter beta-arrestin cells, luminescence, 90 min; 0 = compound-well median, 100 = enzyme-acceptor control; activation, % at 11.2 µM; hit rate 0.3% among 6,700; shares compounds with GPR151 activ;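 active means mean percent activation in the counterscreen above 29.09%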;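 further: counterscreen on off-target GPR119 to flag nonselective hits from the GPR151 activator screen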
The depositor's hits bear a star; . = not tested or not shown; ! = not confirmed by another sample. The list is not random: actives were taken first. Their share in the collection is about 3.4%.

SMILES | MITF primary | GPR151 activ | TEAD-YAP block | FBW7 activator | GPR151 conf act | GPR119 counter
O=C1C2C(c3ccccc3)OC3(C(=O)c4ccccc4C3=O)C2C(=O)N1c1ccccc1 (stereo unspecified) | -5 | 0 | -1 | 0 | . | .
O=C(Nc1cccc(-c2nc3ccccc3s2)c1)c1ccc(N2C(=O)CCC2=O)cc1 | 2 | 7.4* | -2 | 0 | -1 | 2
COc1cccc(C(=O)N[C@H]2C[C@H]3C(=O)N[C@H](CO)C(=O)N3C2)c1 | -10 | 0 | -2 | 0 | . | .
CC1=C(C(=O)Nc2ccc(F)cc2)C(c2ccc(N(C)C)cc2)C2=C(CCCC2=O)N1 (stereo unspecified) | 0 | 1 | 7 | 0 | . | .
Cc1ccc2nc3sc(C(=O)NC(C)(C)C)c(N)c3cc2c1 | 5 | 0 | 7 | 0 | . | .
CCOc1ccc(/C(O)=C2/C(=O)C(=O)N(CCN(CC)CC)C2c2ccc(Cl)cc2)cc1C (stereo unspecified) | 1 | -1 | 7 | 0 | . | .
Cc1ccc(-c2nnn(CC(=O)Nc3nn(-c4ccccc4)nc3C(N)=O)n2)cc1 | 9 | 0 | -7 | 0 | . | .
CCC(C)NC(=O)CN(c1cccc(C(F)(F)F)c1)S(=O)(=O)c1ccccc1 (stereo unspecified) | -10 | 10.0* | 6 | 0 | 0 | 3
Cc1ccc(C(=O)COC(=O)c2cc(-c3ccc(C)c(C)c3)nc3ccc(C)cc23)cc1 | 1 | 0 | 7 | 0 | . | .
CC(C)C(c1nnnn1Cc1ccc(F)cc1)N1CCN(C2CCCC2)CC1 (stereo unspecified) | 17 | -1 | 4 | 0 | . | .
CN(C)c1ccc(C2OCC3(CO2)COC(c2ccc(N(C)C)cc2)OC3)cc1 (stereo unspecified) | 4 | 1 | -4 | 0 | . | .
O=C(CSc1nc2ccccc2[nH]1)Nc1cc(Cl)ccc1Cl | 13 | 11* | 2 | 0 | 0 | -7
N#CC1=C(N)C(C#N)(C#N)C(c2ccc(F)cc2F)C2CCCC=C12 (stereo unspecified) | -7 | 2 | 2 | 0 | . | .
CC(C)=C/C(C)=N/Nc1ccc(S(N)(=O)=O)cc1[N+](=O)[O-] | -3 | 4.9* | 4 | 0 | -1 | -9
COCCCNC(=O)CCc1c(C)nc2cc(-c3ccccc3)nn2c1C | -1 | 5.3* | -3 | 0 | 0 | -1
COC(=O)c1c(NC(=O)CSc2nnc(C)s2)sc(C(C)=O)c1C | 5 | 7.4* | 3 | 0 | 0 | 7
O=C(Cn1nnc(-c2ccccc2)n1)c1ccc(OC(F)F)cc1 | 1 | -1 | -5 | 0 | . | .
N#Cc1ccc(NC(=O)COC(=O)c2ccc3c(c2)S(=O)(=O)c2ccccc2C3=O)cc1 | -6 | 2 | 13 | 0 | . | .
COc1ccc(OCC(=O)Nc2nc3ccccc3[nH]2)cc1 | -11 | 3 | -23 | 0 | . | .
O=C(Cc1cccc2c(S(=O)O)cccc12)NC(c1ccccc1)c1ccccc1 | 0 | 6.8* | -20 | 0 | -1 | -12
Cc1cc(N)c2ccccc2[n+]1CCCCCCCCCCCCCC[n+]1c(C)cc(N)c2ccccc21 | -16 | 6.6* | 84* | 0 | 1 | -6
C#CCOc1ccc(Cl)cc1C1C2=C(CC(C)(C)CC2=O)N(C)C2=C1C(=O)CC(C)(C)C2 | 3 | 5.1* | 2 | 0 | 1 | 10
O=C(Nc1cccc(-c2nc3ccccc3s2)c1)c1ccccc1 | 13 | 2 | 3 | 0 | . | .
CCOC(=O)c1c(NC(=O)CN2CCOCC2)sc(C)c1C | 1 | 1 | 5 | 0 | . | .
Cn1c(=O)c2c(nc3n(CCc4ccccc4)c(-c4ccc(Br)cc4)cn23)n(C)c1=O | 16 | 5.6* | 18 | 0 | 0 | 1
SMILES | MITF primary | GPR151 activ | TEAD-YAP block | FBW7 activator | GPR151 conf act | GPR119 counter
O=C(NC1CCN(C(=O)NCc2ccccc2)CC1)c1cccc(F)c1 | -1 | 5.6* | -3 | 0 | 0 | -6
Cn1c(=O)c2c(SCC(=O)O)nc(-c3ccccc3Cl)nc2n(C)c1=O | -3 | 4.9* | -2 | 0 | -1 | 0
COc1ccccc1CNC(=O)CCc1cn(C)c2ccccc12 | -2 | 5.9* | -4 | 0 | 0 | 0
Cc1cc(-c2n[nH]c(=S)n2-c2ccccc2)nn1C | 21 | 18* | 9 | 0 | 0 | 2
CC(C)(C)C(=O)Nc1ccnn1C1CCN(Cc2cccc3c2OCO3)CC1 | -10 | 1 | 0 | 0 | . | .
O=C(CNC(=O)c1ccccc1Br)N=Nc1c(O)[nH]c2ccc([N+](=O)[O-])cc12 | 7 | -2 | 0 | 1 | . | .
O=C(Nc1cccc(N2CCC(NCc3cccc(-n4cccn4)c3)CC2)c1)C1CC1 | -2 | -1 | 10 | 0 | . | .
c1ccc(C(CNCc2cn[nH]c2-c2cccc3ccccc23)N2CCOCC2)nc1 (stereo unspecified) | 20 | -2 | 1 | 0 | . | .
COC(=O)c1cccc(NC(=O)COc2ccc(C(C)C)c(C)c2)c1 | 17 | 0 | -7 | 1 | . | .
CCOc1cc(-c2noc(CCC(=O)NC)n2)cc(Br)c1OC | -17 | 6.6* | 6 | 0 | 0 | 8
O=C(NC1CCN(C(=O)Nc2cccc(F)c2)CC1)c1cccc(F)c1 | -2 | 0 | 8 | 0 | . | .
O=C(N[C@H]1C[C@H]2C(=O)N[C@@H](CO)C(=O)N2C1)OCc1ccccc1 | 18 | -1 | -3 | 0 | . | .
CN1CCN(Cc2cccc(Oc3ccccc3)c2)CC1 | 26 | -1 | 2 | 0 | . | .
CC(=O)Oc1cccc(C(=O)Nc2nc(C(C)(C)C)cs2)c1 | 21 | 7.3* | -9 | 0 | 0 | -5
Cn1ccnc1N1CCN(C(=O)c2cccc(F)c2)CC1 | 9 | 5.1* | 5 | 0 | -1 | -12
CN1CCN(c2cc(Nc3ccc4c(c3)OCCO4)c3c4c(onc24)-c2ccccc2C3=O)CC1 | 23 | 0 | -2 | 0 | . | .
CCOC(=O)c1sc2nccc3c2c1N=CN3c1ccccc1 | 11 | 5.3* | -13 | 0 | 0 | 0
CO[C@H]1C[C@H](O[C@H]2[C@H](C)[C@@H](OC3O[C@H](C)C[C@H](N(C)C)[C@H]3OC(C)=O)[C@@H](C)C[C@]3(CO3)C(=O)[C@H](C)[C@@H](OC(C)=O)[C@@H](C)[C@@H](C)OC(=O)[C@@H]2C)O[C@@H](C)[C@@H]1OC(C)=O (stereo partly specified) | 11 | 6.3*! | -3 | 0 | 1 | -8
O=C(Cn1nnc(-c2ccc([N+](=O)[O-])cc2)n1)NCC1CC1 | 14 | 5.9* | -5 | 0 | 1 | 5
C[C@@H](NC(=O)N[C@H]1C[C@H]2C(=O)N[C@H](CO)C(=O)N2C1)c1ccccc1 | 12 | 7.6* | 16 | 0 | 1 | 6
COc1cc(/C=N/NC(=O)COc2ccc(Cl)cc2Br)ccc1O | 13 | 0 | 6 | 0 | . | .
Nc1nc(SCC(=O)c2c[nH]c3ccccc23)n[nH]1 | 4 | -1 | 5 | 0 | . | .
CCOc1cc(C=C(C#N)C#N)ccc1OC(=O)c1cccs1 | -3 | 12* | 18 | 0 | 0 | 4
Cc1nn(CC(=O)NCC2CC2)c(=O)c2cc3sccc3n12 | 6 | 1 | -2 | 0 | . | .
